The record followed here is PubChem BioAssay (NCATS).

SMILES strings stand for the structures. Inconclusive results are not listed. A number with no mark means an inactive call. Active and inactive are the calls of the source. Calls follow the shape of the dose curve; as a rule, active = well fitted curve in the direction sought with a large enough effect; inconclusive = small, poorly fitted or top-dose-only effect, or another doubt; inactive = no such curve, though single readings can be large; an effect the other way counts as inactive or inconclusive.

A short description of experiment [1]: qHTS of pediatric cancer cell lines to identify multiple opportunities for drug repurposing: Primary screen for BT-37 cells (AID 1347094). Put shortly:
(§1)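 Luminescence from CellTiter-Glo served as readout of metabolically active cells after 48 h compound exposure. Titrations: MIPE 11-point, from 0.78 nM; NPC 8-point, from 0.59 nM (final). Concentration-response curves came straight from the primary screen.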
For orientation: Quantitative high-throughput screening tests each substance at several concentrations.

Experiment [2] is described as follows: qHTS of pediatric cancer cell lines to identify multiple opportunities for drug repurposing: Primary screen for NB-EBc1 cells (AID 1347095). Put shortly: as §1
Experiment [3] is described as follows: qHTS of pediatric cancer cell lines to identify multiple opportunities for drug repurposing: Primary screen for Saos-2 cells (AID 1347097). Also: nearly all actives have a fitted effect of over 40% in size. Put shortly: as §1
The nature of experiment [4]: qHTS of pediatric cancer cell lines to identify multiple opportunities for drug repurposing: Primary screen for OHS-50 cells (AID 1347103). Also: nearly all actives have a fitted effect of over 40% in size. Put shortly:
(§2)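 Cells (500-1,000/well) rested 5 h, then received compounds for 48 h; metabolically active cells were measured by CellTiter-Glo luminescence. Final concentrations spanned up to 46 µM (MIPE, 11-point) or 0.59 nM-46 µM (NPC, 8-point) in primary screens, 11-point in follow-ups.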

A short description of experiment [5]: qHTS of pediatric cancer cell lines to identify multiple opportunities for drug repurposing: Primary screen for MG 63 (6-TG R) cells (AID 1347105). Also: nearly all actives have a fitted effect of over 50% in size. Put shortly:
as §1

Experiment [6] is described as follows: qHTS of pediatric cancer cell lines to identify multiple opportunities for drug repurposing: Primary screen for control Hh wild type fibroblast cells (AID 1347106). Also: nearly all actives have a fitted effect of over 55% in size. Put shortly: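 Cells (500-1,000/well) in growth media were settled 5 h at 37 degrees C, then given compounds for 48 h. Viability was read as CellTiter-Glo luminescence. Primary runs used MIPE at 11 points (0.78 nM-46 µM) and NPC at 8 points (0.59 nM-46 µM); follow-ups used 11 points.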

The nature of experiment [7]: qHTS of pediatric cancer cell lines to identify multiple opportunities for drug repurposing: Primary screen for Rh41 cells (AID 1347108). Also: nearly all actives have a fitted effect of over 70% in size. Put shortly:
as §1

Experiment [8] in a line: qHTS of pediatric cancer cell lines to identify multiple opportunities for drug repurposing: Primary screen for NB1643 cells (AID 1347099). Also: nearly all actives have a fitted effect of over 50% in size. Put shortly:
as §1

A short description of experiment [9]: qHTS of pediatric cancer cell lines to identify multiple opportunities for drug repurposing: Primary screen for LAN-5 cells (AID 1347100). Put shortly: as §2
Experiment [10] in a line: qHTS of pediatric cancer cell lines to identify multiple opportunities for drug repurposing: Primary screen for Rh18 cells (AID 1347102). Also: nearly all actives have a fitted effect of over 65% in size. Put shortly: as §2
A short description of experiment [11]: qHTS of pediatric cancer cell lines to identify multiple opportunities for drug repurposing: Primary screen for RD cells (AID 1347104). Also: nearly all actives have a fitted effect of over 55% in size. Put shortly:
as §1

Experiment [12] is described as follows: qHTS of pediatric cancer cell lines to identify multiple opportunities for drug repurposing: Primary screen for Rh30 cells (AID 1347107). Also: nearly all actives have a fitted effect of over 75% in size. Put shortly: as §2
Experiment [13] in a line: qHTS of pediatric cancer cell lines to identify multiple opportunities for drug repurposing: Confirmatory screen for A673 cells (AID 1347110).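 Also: cells exposed to compound for 48 h before the viability read; nearly all actives have a fitted effect of over 65% in size.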 Put shortly:
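A673 cells seeded at 500-1,000 cells/well, rested 5 h, then dosed; primary MIPE 11-point (0.78 nM to 46 µM), NPC (0.59 nM to 46 µM); confirmatory 11-point. CellTiter-Glo luminescence after 48 h.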

A short description of experiment [14]: qHTS of pediatric cancer cell lines to identify multiple opportunities for drug repurposing: Confirmatory screen for SK-N-MC cells (AID 1347111).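 Also: cells exposed to compound for 48 h before the readout; nearly all actives have a fitted effect of over 70% in size.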 Put shortly: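 Seed 500-1,000 cells/well; rest 5 h at 37 degrees C. Pin-transfer compounds, 11-point titration. Incubate 48 h. Add CellTiter-Glo, 15 min RT, read luminescence.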
Experiment [15] in a line: qHTS of pediatric cancer cell lines to identify multiple opportunities for drug repurposing: Confirmatory screen for LAN-5 cells (AID 1347113). Also: nearly all actives have a fitted effect of over 65% in size. Put shortly: as §2
The nature of experiment [16]: qHTS of pediatric cancer cell lines to identify multiple opportunities for drug repurposing: Primary screen for BT-12 cells (AID 1347101). Also: nearly all actives have a fitted effect of over 25% in size. Put shortly: as §2
The nature of experiment [17]: qHTS of pediatric cancer cell lines to identify multiple opportunities for drug repurposing: Confirmatory screen for NB1643 cells (AID 1347109). Also: nearly all actives have a fitted effect of over 45% in size. Put shortly:
as §2

A short description of experiment [18]: qHTS of pediatric cancer cell lines to identify multiple opportunities for drug repurposing: Confirmatory screen for BT-12 cells (AID 1347112). Also: nearly all actives have a fitted effect of over 55% in size. Put shortly: as §2
Experiment [19] in a line: qHTS of pediatric cancer cell lines to identify multiple opportunities for drug repurposing: Primary screen for SK-N-SH cells (AID 1347098). Also: nearly all actives have a fitted effect of over 65% in size. Put shortly: as §2
Potency is read from the fitted curve at half-maximal effect.

On to `Cc1ccc(-n2[nH]c(C)c(N=Nc3cccc(-c4cccc(C(=O)O)c4)c3O)c2=O)cc1C`, for which the Potency in [1] is 19.5 µM (active); in [2] it was 6.62 µM (active); in experiment [3], 13.3 µM (active); in [4] it was 17.4 µM (active); in experiment [5], 21.1 µM (active); in experiment [7], 18.7 µM (active). In experiment [6], the Potency entry is “inactive”.

For `CNC(=O)Nc1ccc(-c2nc(N3CC4CCC(C3)O4)c3cnn(C4CCC5(CC4)OCCO5)c3n2)cc1`, the Potency in experiment [1] was 0.0306 µM (active); in experiment [2], 0.132 µM (active); in [3], 0.209 µM (active); in experiment [9], 6.62 µM (active); in experiment [10], 0.0935 µM (active); in experiment [11], 0.0526 µM (active). Further, the Potency in experiment [5] was 0.0118 µM (active); in experiment [12], 11.8 µM (active); in [7] it was 0.0418 µM (active); in experiment [13] it was 1.04 µM (active); in [14], 0.585 µM (active); in experiment [15], 0.585 µM (active). In experiment [8], the Potency result was “inactive”.

Take `CC[C@@]1([C@@H]2O[C@@H]([C@H]3O[C@@](O)(CO)[C@H](C)C[C@H]3C)C[C@H]2C)CC[C@H]([C@]2(C)CC[C@]3(C[C@H](O)[C@@H](C)[C@@H]([C@@H](C)[C@@H](OC)[C@H](C)C(=O)O)O3)O2)O1`: the Potency in experiment [1] is 0.15 µM (active); in [2], 0.182 µM (active); in [3], 6.45 µM (active); in experiment [8], 0.457 µM (active); in [9] it was 0.129 µM (active); in experiment [16], 0.106 µM (active). Besides, the Potency was 0.188 µM (active) in [4]; 0.362 µM (active) in experiment [17]; 1.02 µM (active) in experiment [13]; 0.229 µM (active) in [14]; 1.15 µM (active) in [18]; 0.362 µM (active) in [15]. The Potency entry in experiment [10] and in experiment [7] was “inactive” in each case.

In the case of `FC(F)c1nc2ccccc2n1-c1nc(N2CCOCC2)nc(N2CCOCC2)n1`, the Potency in [1] is 1.09 µM (active); in experiment [2], 0.662 µM (active); in [3], 0.526 µM (active); in experiment [8], 1.48 µM (active); in [9] it was 1.18 µM (active); in experiment [16], 1.22 µM (active). The Potency is 0.935 µM (active) in experiment [10]; 0.0769 µM (active) in [4]; 0.418 µM (active) in experiment [11]; 0.187 µM (active) in [5]; 1.48 µM (active) in experiment [7]; 1.47 µM (active) in [17]. Also, the Potency in experiment [14] is 0.737 µM (active); in experiment [18], 1.04 µM (active); in [15], 1.47 µM (active).

Regarding `O=C1NCCc2[nH]c(-c3ccncc3)cc21`, the Potency in experiment [1] is 3.06 µM (active); in experiment [2], 2.09 µM (active); in [3], 4.18 µM (active); in experiment [4], 2.43 µM (active); in experiment [11], 6.62 µM (active); in experiment [7] it was 2.35 µM (active). Moreover, the Potency is 2.08 µM (active) in experiment [13], 7.37 µM (active) in [14] and 2.33 µM (active) in experiment [18]. Moreover, the Potency result in experiment [6] and in experiment [12] was “inactive” in each case.

For `Cc1ccc2nc(NCCN)c3ncc(C)n3c2c1`, the Potency in experiment [1] is 24.3 µM (active); in [2] it was 7.43 µM (active); in experiment [3], 14.8 µM (active); in experiment [19], 6.81 µM (active); in experiment [8] it was 5.9 µM (active); in experiment [16] it was 34.3 µM (active). Further, the Potency in experiment [4] was 24.3 µM (active); in [5], 18.7 µM (active); in [7], 18.7 µM (active).

Turning to `C#Cc1cccc(Nc2ncnc3cc(OCCOC)c(OCCO)cc23)c1`, the Potency was 6.85 µM (active) in experiment [1]; 5.26 µM (active) in experiment [2]; 5.9 µM (active) in experiment [3]; 1.87 µM (active) in [8]; 0.264 µM (active) in [9]; 3.85 µM (active) in experiment [4]. Further, the results for the Potency in experiment [11] and in [7] were 1.66 µM (active) and 7.43 µM (active), respectively.

For the compound `C=CC(=O)N1CCc2ccc(-n3c(=O)ccc4cnc5ccc(-c6cnn(C)c6)cc5c43)cc21`, the Potency in experiment [1] was 6.11 µM (active); in experiment [2], 3.72 µM (active); in experiment [3], 2.96 µM (active); in experiment [19], 8.57 µM (active); in experiment [8] it was 2.35 µM (active); in experiment [9], 2.35 µM (active). The Potency in [16] is 6.11 µM (active); in [10], 8.33 µM (active); in experiment [4], 8.63 µM (active); in [11] it was 4.69 µM (active); in [5], 2.96 µM (active); in experiment [7] it was 3.72 µM (active). The Potency in [17] was 2.93 µM (active); in [13], 14.7 µM (active); in experiment [14], 5.22 µM (active); in experiment [15] it was 2.93 µM (active).

For `CC(=O)ON=C1C(c2c(O)[nH]c3cc(Br)ccc23)=Nc2ccccc21`, the Potency in [1] is 6.11 µM (active); in experiment [2], 5.26 µM (active); in [3], 11.8 µM (active); in experiment [8] it was 16.6 µM (active); in [16], 19.3 µM (active); in [7], 2.96 µM (active). Moreover, the Potency in [17] was 16.5 µM (active); in experiment [13] it was 7.37 µM (active); in [14], 8.27 µM (active); in experiment [18] it was 18.5 µM (active); in experiment [15], 14.7 µM (active). The Potency result in [6] was “inactive”.

On to `Cc1[nH]c(C=C2C(=O)Nc3ccccc32)c(C)c1CCC(=O)O`, for which the Potency is 0.863 µM (active) in [1]; 0.148 µM (active) in experiment [2]; 3.32 µM (active) in experiment [3]; 0.541 µM (active) in experiment [19]; 3.32 µM (active) in [8]; 0.132 µM (active) in experiment [9]. Moreover, the values for the Potency in experiment [16], in [10] and in [4] were 7.69 µM (active), 23.5 µM (active) and 1.22 µM (active), respectively. The Potency result in experiment [6], in experiment [17], in experiment [13], in [14], in experiment [18] and in [15] was “inactive” throughout.

Turning to `FC(F)(F)c1ccc(Nc2nc3ccc(Oc4ccnc(-c5ncc(C(F)(F)F)[nH]5)c4)cc3[nH]2)cc1`, the Potency in experiment [1] is 13.7 µM (active); in [2], 20.9 µM (active); in experiment [3], 7.43 µM (active); in [19], 5.41 µM (active); in experiment [8] it was 16.6 µM (active); in [4], 24.3 µM (active). Moreover, the Potency in [11] is 18.7 µM (active). Besides, the Potency result in experiment [6] was “inactive”.

Regarding `CC(=O)[C@]1(O)Cc2c(O)c3c(c(O)c2[C@@H](O[C@H]2C[C@H](N)[C@@H](O)[C@H](C)O2)C1)C(=O)c1ccccc1C3=O`, the Potency in experiment [1] was 0.193 µM (active); in experiment [2], 0.0372 µM (active); in experiment [19] it was 0.192 µM (active); in [8], 0.743 µM (active); in experiment [9] it was 0.0935 µM (active); in [16], 0.685 µM (active). In addition, the Potency in [10] is 4.69 µM (active); in experiment [4] it was 0.485 µM (active); in [11], 1.05 µM (active); in experiment [5], 0.235 µM (active); in experiment [6], 3.72 µM (active); in experiment [12], 4.69 µM (active). Moreover, the Potency was 0.935 µM (active) in [7]; 0.0827 µM (active) in [13]; 0.522 µM (active) in experiment [14]; 4.14 µM (active) in [18]; 0.329 µM (active) in experiment [15].

Take `C[C@]12CC[C@@H]3c4ccc(O)cc4CC[C@H]3[C@H]1CC[C@H]2O`: the Potency is 27.3 µM (active) in [1]; 9.35 µM (active) in [2]; 16.6 µM (active) in experiment [3]; 4.18 µM (active) in experiment [8]; 9.35 µM (active) in experiment [9]; 24.3 µM (active) in [4]. Also, the Potency result in experiment [6] was “inactive”.
